Sfp inh – inhibitors of Bacillus subtilis Sfp phosphopantetheinyl transferase | Potency, µM, most hits filed as inhibitors | hit rate 3.5% among 310,000 | AID 1490 | Biochemical Sfp PPTase activity, qHTS;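 further: the enzyme is Sfp with the accession as filed and its product quenches rhodamine fluorescence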
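Compounds were incubated with enzyme (final 15 nM) for 15 min at room temperature before substrate addition started the reaction. Fluorescence at 525 nm excitation, 598 nm emission was recorded immediately and after 30 minutes.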
CCT modulator – cytosolic chaperonin activity modulation; purified chaperonin ATPase assay, HTRF ADP detection, 30 min; activity change, % (test concentration not listed), hits read low; hit rate 0.3% among 360,000; AID 651819; in the data active means activity change below about -30%
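First, chaperonin was dispensed at 40 nM or 20 nM final depending on batch activity. Next, compounds were pinned at 76 uM and ATP added at 10 uM. After 30 min at 37 °C, ADP detection reagents ran 30 min at ambient temperature.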
G9a inh – blocks human histone lysine methyltransferase G9a; Q96KQ7; G9a H3K9 monomethylation, AlphaScreen, 2 h; Potency, µM (top dose mostly 102 µM), usual class: inhibitors; hit rate 8.8% among 350,000; AID 504332; further: nearly all actives have a fitted effect of over 75% in size
Target sequence (Q96KQ7 913-1193 limits assumed): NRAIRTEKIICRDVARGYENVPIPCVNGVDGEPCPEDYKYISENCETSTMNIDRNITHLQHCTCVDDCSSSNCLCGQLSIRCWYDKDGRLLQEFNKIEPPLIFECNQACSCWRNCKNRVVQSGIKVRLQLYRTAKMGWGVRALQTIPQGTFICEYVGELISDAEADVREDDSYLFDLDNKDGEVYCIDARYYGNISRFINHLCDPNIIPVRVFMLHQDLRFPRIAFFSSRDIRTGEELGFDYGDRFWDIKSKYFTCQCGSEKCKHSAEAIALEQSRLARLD
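G9a (20 nM) was preincubated 15 min with compound, then reacted 2 h at room temperature with 500 nM biotin-H3K9 peptide and 20 µM SAM. Monomethyl-H3K9 detected by AlphaScreen using anti-H3K9me1 antibody.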
PLK1 PBD block – blocks phosphopeptide binding to human PLK1 polo-box domain; hit rate 2.8% among 360,000; Plk1 PBD binding of FITC phosphopeptide, fluorescence polarization; Potency, µM, usual class: inhibitors; P53350; AID 720504; further: series mostly up to about 57 µM; nearly all actives have a fitted effect of over 65% in size
MmCpn inh – blocks the Methanococcus maripaludis chaperonin Mm-Cpn; purified Mm-Cpn ATPase, ADP Transcreener TR-FRET; Potency, µM (titrated, usually from 76.9 µM), usual class: inhibitors; hit rate 0.031% among 330,000; AID 504842; further: nearly all actives have a fitted effect of over 80% in size
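ATPase turnover read by TR-FRET ADP competition (Eu cryptate antibody/ADP-d2, 665/590 nm): 10uM ATP final, 25nM Mm-CPN final, 30 min 37degC after 10-min compound preincubation, pH 7.4 Tris/KCl/MgCl2/DTT buffer.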
VDR inh – inhibitors of human vitamin D receptor | AID 504847 | hit rate 0.93% among 400,000 | P11473 | Potency, µM, usual class: inhibitors | VDR-SRC2-3 peptide fluorescence polarization, 2 h
Target sequence (P11473 whole entry, looked up): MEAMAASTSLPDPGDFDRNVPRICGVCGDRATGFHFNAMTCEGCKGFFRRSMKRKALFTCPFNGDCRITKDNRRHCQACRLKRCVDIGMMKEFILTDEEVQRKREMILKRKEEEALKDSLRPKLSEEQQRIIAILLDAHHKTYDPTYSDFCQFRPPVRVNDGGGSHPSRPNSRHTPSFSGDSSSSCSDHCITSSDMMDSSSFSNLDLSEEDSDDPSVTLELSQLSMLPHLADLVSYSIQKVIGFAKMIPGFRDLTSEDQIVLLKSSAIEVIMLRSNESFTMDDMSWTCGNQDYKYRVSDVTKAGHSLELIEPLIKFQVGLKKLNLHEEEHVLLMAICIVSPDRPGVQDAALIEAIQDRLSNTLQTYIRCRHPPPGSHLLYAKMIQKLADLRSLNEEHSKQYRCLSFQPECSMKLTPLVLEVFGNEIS
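Reagent solutions, kept cold and dark, are dispensed first; compounds are then pinned in at 23 nl, plates briefly spun, and incubated 2 h at ambient temperature. Inhibition of VDR–SRC2-3 peptide binding is read by fluorescence polarization.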
Of the large screens only hits and unclear results are named; the others gave an inactive call; ! = a repeat was not active. Rows were chosen to be rich in hits. Some 10% of all compounds tested hit in one or more screens of this group. Unless noted, the call rests on the fitted dose curve; in most records, active means well fitted curve in the direction sought with a large enough effect; inconclusive means small, poorly fitted or top-dose-only effect, or another doubt; inactive means no such curve, though single readings can be large; an effect the other way counts as inactive or inconclusive.

CCCCn1c(-c2nn(C)cc2Cl)n[nH]c1=S	G9a inh 13µM
Cc1ccc(-n2c(/C=C/c3ccccc3)nc3ccccc3c2=O)cc1Cl	none (no result: Sfp inh, CCT modulator, PLK1 PBD block, MmCpn inh)
COc1ccc(OC)c(N2C(=O)CC(=O)NC2=O)c1	G9a inh inconclusive
CC1=C2CC3C(CC=C4C[C@@H](O)CC[C@@]43C)[C@@H]2CC[C@]12O[C@@H]1C[C@H](C)CN[C@H]1[C@H]2C (some centres not stated)	none (no result: CCT modulator, PLK1 PBD block, MmCpn inh)
C[C@]12CC[C@H]3[C@@H](CC[C@@]45O[C@@H]4C(=O)C(C#N)C[C@]35C)[C@@H]1CC[C@@H]2O (some centres not stated)	VDR inh inconclusive (no result: CCT modulator, PLK1 PBD block, MmCpn inh)
Cc1ccc(-c2cn3c(=S)[nH]nc3s2)cc1	Sfp inh 35µM, G9a inh 1µM
Oc1cc2c(cc1CN1CCN(c3ccccc3F)CC1)OCO2	G9a inh 8.9µM
O=C1NC(=S)N(c2ccc(Cl)cc2)C(=O)/C1=C/N1CCN(C(=O)c2ccco2)CC1	Sfp inh 45µM, G9a inh 50µM, PLK1 PBD block inconclusive
CN1CCc2cc(O)cc3c2C1Cc1ccc(O)c(O)c1-3 (configuration not stated)	Sfp inh 40µM, G9a inh 0.71µM (no result: CCT modulator, PLK1 PBD block, MmCpn inh)
CC1(C)C(=O)C=C[C@@]2(C)C1=C(O)C(=O)[C@@]1(C)C2CC[C@@]2(C)C(c3ccoc3)C[C@H]3O[C@@]321 (some centres not stated)	VDR inh 7.9µM (no result: CCT modulator, PLK1 PBD block, MmCpn inh)
COc1ccc(C2CC(c3c(O)n(CCc4ccccc4)c(=O)[nH]c3=O)=NN2)cc1OC (configuration not stated)	G9a inh 56µM
C=CCN1C(=O)NC(=O)/C(=C/C=C/c2ccccc2)C1=O	Sfp inh 28µM, G9a inh 8.9µM, PLK1 PBD block inconclusive, VDR inh inconclusive
COc1ccccc1N1CCN(Cc2ccc3c(c2)OCO3)CC1	none (no result: Sfp inh, G9a inh, MmCpn inh)
CC(C)C(C)/C=C/C(C)C1CCC2C3=CC=C4CC(O)CCC4(C)C3CCC21C (configuration not stated)	VDR inh inconclusive (no result: CCT modulator, PLK1 PBD block, MmCpn inh)
O=[P+](Cc1ccccc1)Cc1ccccc1	none
C=CCN1CC[C@@]2(C)c3cc(O)ccc3CC1[C@@H]2C	G9a inh 45µM!, VDR inh inconclusive
CN(C)CCN(C(=O)c1cc(Cl)sc1Cl)c1nc2ccc(F)cc2s1	G9a inh 11µM
Oc1c(Br)c(Br)c(Br)c(Br)c1Br	PLK1 PBD block 27µM, VDR inh inconclusive (no result: Sfp inh)
CCC(=O)Nc1cc(C(=O)O)ccc1S(=O)(=O)c1ccc(C)cc1	G9a inh 45µM, PLK1 PBD block inconclusive
COc1ccc2c(c1O)-c1cccc3c1C(C2)N(C)CC3 (configuration not stated)	none (no result: Sfp inh, CCT modulator, PLK1 PBD block, MmCpn inh, VDR inh)
CSc1cccc(NC(=O)C2CCN(C(=O)c3cnn(-c4ccccc4)c3-n3cccc3)CC2)c1	G9a inh inconclusive (no result: Sfp inh, CCT modulator, PLK1 PBD block, MmCpn inh)
O=C1CC(N2CC=C(c3ccccc3)CC2)C(=O)N1c1ccc(F)cc1 (configuration not stated)	G9a inh 10µM
CC1(C)CC(=O)C(C=NCCN2CCN(C(=O)Cc3ccc(F)cc3)CC2)=C(O)C1	G9a inh 35µM
CN(C)c1ccc(CCN2CCOCC2)cc1	none (no result: Sfp inh)
S=C1Nc2ccccc2Sc2ccccc21	Sfp inh inconclusive, G9a inh 10µM, PLK1 PBD block 27µM
Cc1cc(/C=C2/C(=O)NC(=O)N(c3ccccc3)C2=O)c(C)n1-c1ccc(F)cc1	PLK1 PBD block inconclusive (no result: Sfp inh, G9a inh, MmCpn inh)
O=C(O)c1ccc(-c2ccc3cc(C45CC6CC(CC(C6)C4)C5)c(O)cc3c2)cc1	Sfp inh inconclusive, VDR inh 56µM (no result: CCT modulator, G9a inh, PLK1 PBD block, MmCpn inh)
O=C(CNC(=O)c1ccccc1)NCC(=O)OCC(=O)c1ccc([N+](=O)[O-])cc1	Sfp inh 28µM, G9a inh 8.9µM, VDR inh inconclusive
OCCN(CC#CC(O)(c1ccccc1)C1CCCC1)CCO (configuration not stated)	G9a inh 50µM
Cc1cccc(N2C(=O)NC(=O)C3(Cc4cc(C)ccc4N(C)C3)C2=O)c1 (configuration not stated)	G9a inh 10µM
CC(=NCCC1=CCCCC1)c1c(O)n(C)c(=O)n(C)c1=O	none
C=CCN1CCC2(C)c3cc(O)ccc3C[C@H]1[C@H]2C	none (no result: CCT modulator, G9a inh, PLK1 PBD block, MmCpn inh)
CCOc1ccc(NCc2cccn2-c2nnc(N3CCC(C(=O)NCC(C)c4ccccc4)CC3)s2)cc1 (configuration not stated)	G9a inh inconclusive (no result: Sfp inh, CCT modulator, PLK1 PBD block, MmCpn inh)
C#C[C@@]1(O)CCC2C3CCC4=C/C(=N/OCC(=O)NC(C(=O)O)C(C)O)CC[C@]4(C)C3CC[C@@]21C (some centres not stated)	none
O=C1Nc2cc(Cl)c(Cl)cc2N2CCNC[C@H]12	VDR inh 25µM (no result: CCT modulator, G9a inh, PLK1 PBD block, MmCpn inh)
CC(=O)O[C@H]1C(=O)[C@@]2(C)C([C@H](OC(=O)c3ccccc3)[C@]3(O)C[C@H](OC(=O)[C@H](O)[C@@H](NC(=O)Cc4ccccc4)c4ccccc4)C(C)=C1C3(C)C)[C@]1(OC(C)=O)CO[C@@H]1C[C@@H]2O (some centres not stated)	none
CC(C)Oc1cc(-n2nc(C(C)(C)C)oc2=O)c(Cl)cc1Cl	none (no result: CCT modulator, G9a inh, PLK1 PBD block, MmCpn inh)
C=CCN1CCc2cccc3c2C1Cc1ccc(O)c(O)c1-3 (configuration not stated)	Sfp inh 45µM, G9a inh 0.35µM, VDR inh inconclusive (no result: CCT modulator, PLK1 PBD block, MmCpn inh)
CCCC(=O)OC(C(Cl)(Cl)Cl)P(=O)(OC)OC (configuration not stated)	none (no result: CCT modulator, PLK1 PBD block, MmCpn inh)
Cc1ccc(Cl)cc1NC(=O)N(Cc1ccc2c(c1)OCO2)C1CCN(Cc2ccccc2)CC1	G9a inh inconclusive (no result: Sfp inh, CCT modulator, PLK1 PBD block, MmCpn inh)
CC(=O)O[C@@]12CO[C@@H]1C[C@H](O)[C@@]1(C)C(=O)[C@H](O)C3=C(C)[C@@H](OC(=O)[C@H](O)[C@@H](NC(=O)c4ccccc4)c4ccccc4)C[C@@](O)([C@@H](OC(=O)c4ccccc4)C12)C3(C)C (some centres not stated)	Sfp inh 11µM
O=C1NC(=O)C(=Cc2ccco2)C(=O)N1	PLK1 PBD block 4.7µM (no result: Sfp inh, G9a inh, MmCpn inh)
CN(C)CC(C(=O)Cc1ccccc1)c1ccccc1 (configuration not stated)	VDR inh 35µM (no result: Sfp inh, G9a inh, MmCpn inh)
CC1CC2OC2/C=C\C=C/C(=O)Cc2c(Cl)c(O)cc(O)c2C(=O)O1 (configuration not stated)	G9a inh inconclusive, VDR inh 45µM (no result: CCT modulator, PLK1 PBD block, MmCpn inh)
CCCCOCN(C(=O)CCl)c1c(CC)cccc1CC	VDR inh inconclusive (no result: CCT modulator, G9a inh, PLK1 PBD block, MmCpn inh)
O=C(O)CN1C(=O)CN=C(c2ccccn2)c2cc(Cl)ccc21	Sfp inh 50µM
C(=C\c1ccccc1)/CN1CCN(Cc2ccc3c(c2)OCCO3)CC1	MmCpn inh inconclusive (no result: CCT modulator, PLK1 PBD block, VDR inh)
Cc1cc(C(=O)OCC(=O)NC(=O)c2cccn2C)c2ccccc2n1	G9a inh inconclusive
CCOC(=O)C(=O)NC1CCSC1=O (configuration not stated)	G9a inh 50µM
N#CC(C#N)=NNc1ccc(S(N)(=O)=O)cc1	PLK1 PBD block 24µM, VDR inh inconclusive
